Assay outcomes: PubChem BioAssay, National Center for Advancing Translational Sciences (NCATS)
D3 antag: D3 dopamine receptor (human) antagonism. P35462. D3R cells, DiscoveRx beta-arrestin luminescence, antagonist mode; hits give low values. max response, negative = inhibition, %. actives 2.5% (n = 360,000). AID 652054; in the data active = max response below about -50%; inconclusive = no clear call, values can overlap the other calls; note: % is set by controls: 0 for no effect and ±100 for the full control effect
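Cells plated overnight at 1500 cells/well, then exposed to library compounds with dopamine controls for 90 minutes at 37 degrees C. DiscoveRx reagent added for 30–60 minutes at room temperature; luminescence read, quantitative HTS format.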
D3 ag: agonists of human D3 dopamine receptor; P35462; D3R DiscoveRx beta-arrestin cells, luminescence, 90 min; max activation, %; actives 0.58% (n = 410,000); AID 652048; in the data active = max activation above about 30%; note: 0% is about no effect
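Cells at 1500/well, incubated overnight, then treated with pinned compounds (dopamine as control) for 90 min at 37 degrees C. DiscoveRx reagent added for 30 - 60 minutes at room temperature; luminescence read.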
D1 ag: agonists of human D1 dopamine receptor; actives 1% (n = 360,000); activation, % at 2 µM; HEK293 T-REx D1 cells, calcium flux, agonist mode; in the data active = activation above about 30%; note: 0% is about no effect
Target sequence (P21728 whole entry, looked up): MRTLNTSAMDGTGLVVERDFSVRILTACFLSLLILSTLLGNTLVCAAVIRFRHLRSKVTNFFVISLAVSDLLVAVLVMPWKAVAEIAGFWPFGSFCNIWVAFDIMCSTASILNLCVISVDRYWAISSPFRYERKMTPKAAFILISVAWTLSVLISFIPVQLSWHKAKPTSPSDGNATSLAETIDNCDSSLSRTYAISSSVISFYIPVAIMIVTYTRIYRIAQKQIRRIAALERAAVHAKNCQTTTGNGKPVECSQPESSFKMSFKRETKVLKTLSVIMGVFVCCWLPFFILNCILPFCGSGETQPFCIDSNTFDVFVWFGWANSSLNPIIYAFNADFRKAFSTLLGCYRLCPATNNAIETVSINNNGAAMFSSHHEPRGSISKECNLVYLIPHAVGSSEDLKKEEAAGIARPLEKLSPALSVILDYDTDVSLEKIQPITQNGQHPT
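Tetracycline-induced HEK293 TREx D1 cells, force-coupled to calcium signalling, were dye-loaded with a no-wash calcium kit. Compound was pin-added after a 10 s baseline. Fluorescence was read kinetically at 1 cycle/s for 180 s, with calcium rises flagged as agonism.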
D1 antagonist: human D1 dopamine receptor antagonism; HEK293 TREx D1 cells, calcium flux, dopamine EC80; hits give low values; actives 3.2% (n = 360,000); AID 504652; activity change, negative = inhibition, % at 10 µM; in the data active = activity change below about -30%; note: % is set by controls: 0 for no effect and ±100 for the full control effect
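Cells carrying a force-coupled, tetracycline-inducible human D1 receptor report calcium flux. Each well gets a 10 s baseline, compound with 180 s monitoring, then an EC80 dopamine stimulus with a second 180 s kinetic read.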
D1 potentiator: enhances dopamine response at the human D1 receptor | AID 504651 | actives 0.036% (n = 360,000) | HEK293 TREx D1 cells, calcium flux, dopamine EC20 potentiation | potentiation, % at 10 µM | P21728; in the data active = potentiation above about 30%; note: 0% is about no effect
Starred values were filed as active, the others as inactive; ? = inconclusive; / = no result given; ! = a repeat was not active. Rows were chosen to be rich in hits. Some 6% of all compounds tested hit in one or more screens of this group.

SMILES | D3 antag | D3 ag | D1 ag | D1 antagonist | D1 potentiator
COc1ccc(-c2noc3c2-c2nc(-c4cccc(C)c4)sc2CC3)cc1 | 45.0 | 59.5* | 5.1 | 4.2 | -0.4
CCOc1ccccc1CN1CCC(CO)(CCOc2ccccc2)CC1 | -14.3 | -14.1 | 30.5* | 16.1 | -1.4
O=C(Nc1ccc(N2CCN(C(=O)c3ccccc3)CC2)cc1)c1ccc2c(c1)OCCO2 | 43.3 | 26.9 | 12.6 | -10.5 | -0.5
O=C(Cn1cc(S(=O)(=O)Cc2ccccc2Cl)c2ccccc21)Nc1ccc(F)cc1F | / | -7.0 | 5.0 | 1.4 | 0.3
CC(O)(c1ccc(F)c(F)c1)c1nc(/C=C/c2ccccc2)cs1 (centres undefined) | 0.0 | -9.8 | / | / | /
CCOC(=O)c1ccc(COC(=O)CNC(=O)CNC(=O)Cc2ccccc2)cc1 | 9.1 | 8.5 | 2.9 | 6.1 | -1.3
COc1cc(OC)c2c(C)cc(=O)oc2c1C(CCN1CCOCC1)c1ccc2c(c1)OCO2 (centres undefined) | -69.3* | -60.2 | 10.9 | -67.6* | -8.8
CCc1ccc(NC(=O)Cn2c(=O)n(CC3CCCO3)c(=O)c3cc(OC)c(OC)cc32)cc1 (centres undefined) | / | 1.7 | -1.2 | 4.7 | -1.5
Cc1ccc([C@@H]2CC=C(C(=O)O)[C@H](c3ccc(Cl)cc3)N2S(=O)(=O)c2ccccc2C)cc1 | -60.6* | -44.4 | / | / | /
CCC(C(=O)OCC(=O)NC(=O)c1ccccc1)c1ccccc1 (centres undefined) | -20.6 | -3.4 | 70.3* | -10.1 | -5.4
CCC(=O)N1CCc2cc(S(=O)(=O)CCC(=O)Nc3ccc(OC(F)(F)F)cc3)ccc21 | / | 1.4 | 4.7 | 7.3 | -1.1
COc1ccc(N2CCN(C(=O)CSc3nnc4c5cc(C)ccc5n(C)c4n3)CC2)cc1 | 21.5 | 42.9* | -0.1 | 0.2 | 0.1
N#C/C(=C\c1c[nH]c2ccccc12)C(=O)Nc1ncc(Cc2ccc(Cl)cc2Cl)s1 | ? | 1.1 | 34.7* | 5.2 | -6.3
COc1cccc(/C=C2\SC(=O)N(CCC(=O)NNC(=O)c3ccccc3Cl)C2=O)c1 | 15.6 | 57.0* | 6.5 | 4.8 | -7.2
COc1ccc(C2C=C(c3ccccc3)Nc3nnnn32)cc1 (centres undefined) | -20.5 | -8.5 | 4.8 | -22.9 | -3.0
Cc1cccc(N(C)S(=O)(=O)c2ccc(-c3cc(C)no3)s2)c1 | -11.6 | -13.7 | 32.5*! | -4.8 | 5.4
O=C1C=CC(=O)N1CCCCCCCCCCN1C(=O)C=CC1=O | -99.8* | -18.9 | / | / | /
CC(=O)Nc1ccc(S(=O)(=O)NCc2cccn2Cc2cccc(C)c2)cc1 | / | -1.8 | 2.5 | 1.6 | -0.8
COc1ccc(C2=C/C(=C\c3cccc(OC(C)=O)c3)C(=O)O2)cc1 | -18.3 | -1.9 | 81.3* | -31.1* | -7.3
CCCCN1CCCc2cc(CN(CCCN3CCOCC3)C(=O)Nc3ccc(CC)cc3)ccc21 | / | -15.0 | 2.0 | 13.1 | -1.1
Cc1ccc(NC(=O)CN(C)C(=O)COC(=O)CNS(=O)(=O)c2ccc(Br)cc2Cl)cc1 | 2.3 | 2.2 | 6.9 | -33.8* | -14.2
C[N+](C)(CCOc1ccccc1)Cc1cccs1 | / | -13.4 | / | / | /
CCOc1ccc(NCc2cccn2-c2nnc(N3CCC(C(=O)NCCc4ccc(OC)c(OC)c4)CC3)s2)cc1 | / | -10.0 | 6.7 | -31.3* | -3.5
Cc1ccccc1OCc1nnc(SCc2cc(=O)c3cccc(F)c3[nH]2)n1C | / | 6.8 | 1.3 | -6.9 | 1.1
Cc1ccc(-c2nc(SCC(=O)Nc3cc(C)on3)c3c(=O)n(C)c(=O)n(C)c3n2)cc1 | -17.3 | -17.4 | 1.4 | 7.8 | 0.6
SMILES | D3 antag | D3 ag | D1 ag | D1 antagonist | D1 potentiator
COc1ccc(-n2c(CC3C(=O)N(C)c4ccc(C)cc43)nc3ccccc3c2=O)cc1 (centres undefined) | / | 0.6 | 0.6 | 4.3 | -0.7
Cc1ccc(S(=O)(=O)N2[C@@H](c3cccc(Cl)c3)C(C(=O)O)=CC[C@H]2c2ccc(C(C)C)cc2)cc1 | 8.0 | 0.0 | 6.7 | -35.1* | -12.1
CCN(c1ccc(OC)cc1)S(=O)(=O)c1ccc2[nH]c3c(c2c1)CCCCC3 | / | 7.7 | 1.9 | -8.4 | -2.5
COC1=C(N)C(=O)c2nc(-c3nc(C(=O)O)c(C)c(-c4ccc(OC)c(OC)c4O)c3N)ccc2C1=O | -118.5* | -102.2 | 0.1 | -8.0 | 2.5
CCOC(=O)C1CCN(C(=O)Cn2ncc3c4ccccc4n(Cc4ccccc4)c3c2=O)CC1 | / | -11.5 | 0.0 | -11.3 | -0.1
CC(=O)N1CCSc2ccc(S(=O)(=O)NCc3ccc(F)cc3)cc21 | 14.8 | -3.4 | 7.1 | -30.5* | -3.8
CCOC(=O)C1=C(C)NC(C)=C(C(=O)OC)C1c1cccc([N+](=O)[O-])c1 (centres undefined) | 4.6 | -27.2 | 5.3 | -8.7 | -5.3
Cc1csc2c(N3CCN(C(=S)Nc4ccc(F)cc4F)CC3)ncnc12 | 17.3 | 19.0 | 39.8* | -42.1* | -7.2
CCOc1ccc(CNC(=O)Cn2cc3c(n2)-c2c(oc(C(=O)N4CCOCC4)c2C)CC3)cc1 | / | 14.2 | 2.2 | -3.7 | -3.1
CN1CCN(c2ccc(NC(=O)COc3ccccc3Cl)cc2)CC1 | 21.9 | -20.0 | 10.4 | -70.4* | -19.8
CCCCN(CC)C(=O)c1cc2c(=O)n3ccccc3nc2n1C | / | 5.8 | -0.2 | 2.2 | -3.4
O=S(=O)(Nc1nc2ccccc2[nH]1)c1ccccc1 | -55.1* | 0.5 | 10.2 | 19.7 | -2.9
CC[C@H](C)Cc1cn([C@@H](CCCN=C(NC(=O)OC(C)(C)C)NC(=O)OC(C)(C)C)C(=O)NCCCCCCCCCCC(=O)N2CCN(C(=O)OC(C)(C)C)CC2)nn1 | 26.0 | -8.9 | -2.3 | -7.8 | 6.1
COc1ccc(NC(=S)N2CCCN(Cc3cccc(Cl)c3)C2)cc1 | -80.2* | -12.6 | 6.6 | 5.7 | 22.6
O=C(O)c1ccc(-n2c(/C=C/c3ccccc3)nc3ccccc3c2=O)cc1 | 0.6 | 1.2 | 0.1 | -5.1 | 12.3
Cc1cc(C)n(/N=C/c2cc(Cl)cc(Cl)c2O)c(=O)c1 | -76.8* | -27.9 | 2.8 | 0.9 | -1.4
Cc1ccc2sc(N(CCCN(C)C)C(=O)CCS(=O)(=O)c3ccccc3)nc2c1C | ? | -16.6 | 64.1* | -16.6 | -6.9
CC(=O)Oc1c(Cl)cc(Cl)cc1/C=C/c1ccc2ccccc2n1 | 38.7 | 39.3* | 6.3 | 12.1 | 1.4
Cc1ccc(Cl)cc1NS(=O)(=O)c1ccc(N2CCCCS2(=O)=O)cc1 | / | -5.1 | 27.4 | -15.8 | 0.7
Cc1ccc(NS(=O)(=O)c2ccc(C(=O)NCc3ccccn3)cc2)cc1 | -2.9 | 1.5 | 40.0* | -29.7 | -8.4
Cc1cccc(N2CCN(C(=O)C3CCCN(S(=O)(=O)c4ccc(Br)s4)C3)CC2)c1C (centres undefined) | / | 10.7 | 2.8 | -13.5 | 1.4
Cc1ccc(-c2nc(C)sc2CC(=O)NCc2ccco2)cc1 | 16.1 | 5.4 | 1.3 | 2.1 | -3.1
NS(=O)(=O)c1ccc(NC(=S)NC(=O)c2ccc(-c3ccccc3)cc2)cc1 | -13.9 | 38.3* | 4.2 | -10.7 | -7.6
Cc1nc(SCC(=O)NCc2ccc(F)cc2)c2c(=O)n(C)c(=O)n(C)c2n1 | 19.5 | 0.3 | 16.9 | 22.7 | 5.2
Cc1cccc(C)c1C(=NCCCN(C)C)c1ccccc1 | -78.3* | -8.0 | 7.7 | -1.4 | 1.0
COc1ccc(CNC(=O)C(=O)NCC(c2cccs2)S(=O)(=O)c2cccs2)cc1 (centres undefined) | / | 4.0 | 1.3 | / | -3.2
CCN(CC)S(=O)(=O)c1ccc(C(=O)Nc2nnc(COC)o2)cc1 | -8.0 | 8.1 | 4.2 | -3.6 | -4.8
Nc1c(C(=O)OCC2CCCO2)c2nc3ccccc3nc2n1C1CCCC1 (centres undefined) | -11.0 | 3.4 | 0.4 | -1.5 | -4.0
O=C(c1ccccc1)c1ccc(N2CCNCC2)cc1 | / | / | 7.2 | -74.5* | -16.4
